Our source for the z-score and composite z-score values is PubChem BioAssay.

The structures appear in SMILES notation. Activity calls are given as the source filed them.

Test [1] is described as follows: optical density shifts of acrAB sulA E. coli – strain DRC41, OD650, 48 h, E. coli filamentation inducer project, primary screen (AID 1152).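 Also: E. coli MC1000 strain DRC41 lacking acrAB efflux pump and sulA.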 The following applies: higher = more signal, called active from +8 up or from −8 down.
Test [2] can be described thus: probe aLefty1 binding on compound microarray – biochemical, small-molecule microarray, 635/667 nm fluorescence, primary screen (AID 1153).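 Also: score merges spot fluorescence with signal-to-noise ratio from the scanned slide images.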 As to conditions: higher = more signal.
A short description of test [3]: plasmodial surface anion channel blockers, osmotic lysis – cell-based, P. falciparum Indochina, OD700, 1 h, primary screen (AID 1154). As to conditions: P. falciparum Indochina infected RBC osmotic lysis, higher = more signal, called active from +8 up or from −8 down.
A short description of test [4]: plasmodial surface anion channel blockers, osmotic lysis – cell-based, P. falciparum Indochina, OD700, 2 h, primary screen (AID 1155).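 Also: lysis reports solute entry through the parasite surface anion channel PSAC.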 The following applies: P. falciparum Indochina infected erythrocytes, higher = more signal, called active from +8 up or from −8 down.
Test [5] can be described thus: changes in parasitized red cell lysis, either direction – P. falciparum Indochina, OD700, 3 h, PSAC antagonist project, primary screen (AID 1156). As to conditions: P. falciparum-infected erythrocytes, osmotic lysis, higher = more signal, called active from +8 up or from −8 down.
Test [6] can be described thus: plasmodial surface anion channel blockers, osmotic lysis – cell-based, P. falciparum Indochina, OD700, 18 h, primary screen (AID 1157). The following applies: P. falciparum Indochina infected erythrocytes, osmotic lysis OD700, 18 h; higher = more signal, called active from +8 up or from −8 down.
Test [7] can be described thus: S6 kinase pathway phospho-S6 level changes – cell-based, A549, cytoblot, luminescence, serum-stimulated, primary screen (AID 1158).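 Also: serum-stimulated A549 lung adenocarcinoma cells; signal is phosphorylated S6 detected by cytoblot immunostaining with HRP secondary.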 As to conditions: 5 h, higher = more signal.
In test [8] the target is NADPH oxidase 2 (Homo sapiens) (UniProt P04839). Nature of the test: compounds shifting NOX2 Amplex Red fluorescence – cell-based, HEK293-NOX2, PMA-stimulated, NOX inhibitor project, primary screen (AID 1159). Also: test concentration not given here. As to conditions: 45 min, higher = more signal, called active from +8 up or from −8 down.
For test [9], the target named is NADPH oxidase 4 (Homo sapiens) (UniProt Q9NPH5). Description: compounds shifting NOX4 Amplex Red fluorescence – cell-based, HEK293-NOX4, tetracycline-induced, NOX inhibitor project, primary screen (AID 1160). As to conditions: HEK293-NOX4, Amplex Red H2O2 fluorescence, 45 min; higher = more signal, called active from +8 up or from −8 down.
Test [10] concerns the target NADPH oxidase 5 (Homo sapiens) (UniProt Q96PH1). Description: compounds shifting NOX5 Amplex Red fluorescence – cell-based, HEK293-NOX5, NOX inhibitor project, primary screen (AID 1161). The following applies: HEK293-NOX5, ionomycin, 45 min, higher = more signal.

Chain of NADPH oxidase 4 (Homo sapiens) (Q9NPH5 whole entry, looked up): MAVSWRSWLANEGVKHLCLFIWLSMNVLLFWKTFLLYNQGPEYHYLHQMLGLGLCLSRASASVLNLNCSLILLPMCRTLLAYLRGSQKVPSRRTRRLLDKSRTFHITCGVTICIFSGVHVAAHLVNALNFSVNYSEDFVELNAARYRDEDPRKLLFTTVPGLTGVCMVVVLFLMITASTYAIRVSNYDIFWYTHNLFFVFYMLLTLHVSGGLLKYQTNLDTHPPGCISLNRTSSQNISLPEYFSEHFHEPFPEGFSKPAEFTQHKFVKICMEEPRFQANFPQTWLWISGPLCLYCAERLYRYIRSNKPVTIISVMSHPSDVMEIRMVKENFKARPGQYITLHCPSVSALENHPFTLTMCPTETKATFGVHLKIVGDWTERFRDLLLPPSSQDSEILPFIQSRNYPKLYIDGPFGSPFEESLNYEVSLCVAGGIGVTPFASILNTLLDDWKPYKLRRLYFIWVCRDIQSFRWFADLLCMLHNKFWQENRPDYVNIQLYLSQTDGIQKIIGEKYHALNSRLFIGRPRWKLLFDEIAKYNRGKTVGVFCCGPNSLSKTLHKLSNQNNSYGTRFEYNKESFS
Chain of NADPH oxidase 2 (Homo sapiens) (P04839 whole entry, looked up): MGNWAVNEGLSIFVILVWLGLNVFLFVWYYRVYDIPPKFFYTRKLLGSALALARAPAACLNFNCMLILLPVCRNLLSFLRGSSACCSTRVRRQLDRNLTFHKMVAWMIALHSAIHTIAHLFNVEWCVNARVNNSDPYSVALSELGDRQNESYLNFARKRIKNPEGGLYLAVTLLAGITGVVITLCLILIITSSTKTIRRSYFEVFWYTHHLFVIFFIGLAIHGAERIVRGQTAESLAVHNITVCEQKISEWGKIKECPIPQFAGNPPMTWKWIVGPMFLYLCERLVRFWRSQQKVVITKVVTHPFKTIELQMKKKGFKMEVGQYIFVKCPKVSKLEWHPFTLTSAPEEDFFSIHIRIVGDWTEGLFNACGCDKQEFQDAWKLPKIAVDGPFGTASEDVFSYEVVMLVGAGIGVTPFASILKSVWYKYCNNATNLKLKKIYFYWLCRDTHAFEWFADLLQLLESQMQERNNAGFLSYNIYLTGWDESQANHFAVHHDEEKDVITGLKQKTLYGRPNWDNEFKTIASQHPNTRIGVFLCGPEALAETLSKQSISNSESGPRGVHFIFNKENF
Chain of NADPH oxidase 5 (Homo sapiens) (Q96PH1 whole entry, looked up): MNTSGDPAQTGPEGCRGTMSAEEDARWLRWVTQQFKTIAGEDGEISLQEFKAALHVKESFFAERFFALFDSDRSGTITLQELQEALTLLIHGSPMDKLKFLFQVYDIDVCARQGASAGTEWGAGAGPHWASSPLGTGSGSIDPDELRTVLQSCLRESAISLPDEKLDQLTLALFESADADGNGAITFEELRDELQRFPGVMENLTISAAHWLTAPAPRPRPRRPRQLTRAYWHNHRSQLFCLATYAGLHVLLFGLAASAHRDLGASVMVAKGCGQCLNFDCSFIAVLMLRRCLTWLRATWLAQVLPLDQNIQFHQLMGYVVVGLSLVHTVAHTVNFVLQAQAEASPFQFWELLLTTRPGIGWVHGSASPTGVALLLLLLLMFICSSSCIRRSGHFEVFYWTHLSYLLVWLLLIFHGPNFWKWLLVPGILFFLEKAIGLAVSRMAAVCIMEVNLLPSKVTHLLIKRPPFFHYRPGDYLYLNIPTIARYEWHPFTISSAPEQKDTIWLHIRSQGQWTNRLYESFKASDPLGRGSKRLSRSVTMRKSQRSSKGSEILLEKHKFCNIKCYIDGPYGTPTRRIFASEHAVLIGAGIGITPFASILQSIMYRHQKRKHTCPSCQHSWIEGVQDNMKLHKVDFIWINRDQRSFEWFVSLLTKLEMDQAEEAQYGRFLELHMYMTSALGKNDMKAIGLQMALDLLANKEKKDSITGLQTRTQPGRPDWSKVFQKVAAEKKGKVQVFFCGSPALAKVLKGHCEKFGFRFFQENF

For the compound `CCCCN1CC=CC23O[C@@H]4/C=C\CCCOC(=O)C4[C@H]2C(=O)N(CCCCCCO)[C@@H]3C1=O` (stereo not given in full), the z-score is 2.36 (inactive) in test [1]; 1.81 (inactive) in [3]; -0.88 (inactive) in test [4]; -0.75 (inactive) in test [5]; -0.945 (inactive) in test [6]; 3.08 in test [7]. The z-score in [8] is 0.873 (inactive); in test [9], 0.0146 (inactive); in test [10], 1.84. In test [2], the composite z-score was found to be 0.0927.

Turning to `C=CCNC(=O)[C@H]1[C@@H]2C(=O)O[C@@H](c3ccccc3)[C@@H](c3ccccc3)N2[C@@H](c2ccc(OCCO)cc2)[C@]12C(=O)N(C(=O)OCCOC)c1ccc(C#CCC(C(=O)OC)C(=O)OC)cc12`, the z-score in [1] was -0.335 (inactive); in [3], 4.28 (inactive); in test [4] it was 1.28 (inactive); in test [5], 0.743 (inactive); in test [6], 0.656 (inactive); in test [7], -0.116. Further, the z-score in [8] was 1.64 (inactive); in [9], 0.791 (inactive); in test [10] it was 0.621. In addition, in test [2], the composite z-score is 0.123.

In the case of `O=C(c1ccccc1)N1Cc2ccccc2C[C@@]2(N=C(c3ccc(OCCCO)cc3)O[C@H]2c2ccccc2)C1=O`, the z-score is -0.702 (inactive) in test [1]; 6.6 (inactive) in test [3]; 1.66 (inactive) in test [4]; 2.54 (inactive) in [5]; 0.937 (inactive) in test [6]; -0.221 in test [7]. Moreover, the z-score in test [8] was 1.21 (inactive); in [9] it was -0.172 (inactive); in [10] it was -0.693. In [2], the composite z-score was found to be 0.149.

With `[N-]=[N+]=NCc1ccccc1[C@H]1OC(c2ccc(OCCCO)cc2)=N[C@@]1(Cc1ccccc1N=[N+]=[N-])C(N)=O`, the z-score in test [1] is -0.0584 (inactive); in test [3] it was 22.9 (active); in test [4], 3.47 (inactive); in test [5], 1.46 (inactive); in test [6] it was 0.79 (inactive); in [7], 0.362. Moreover, the z-score was -4.46 (inactive) in test [8], -0.74 (inactive) in test [9] and -2.11 in [10]. In addition, in [2], the composite z-score is 0.439.

Take `C=C(C(=O)CC[C@@H](OC(=O)c1cccnc1)c1cccc(OCCO)c1)C(C)C`: the z-score is 1.35 (inactive) in test [1]; 13.8 (active) in test [3]; 0.717 (inactive) in [4]; -0.204 (inactive) in test [5]; -1.02 (inactive) in test [6]; 0.62 in test [7]. Further, the values for the z-score in test [8], in [9] and in test [10] were -0.967 (inactive), -0.193 (inactive) and -1.84, respectively. The composite z-score in test [2] was -0.309.

As for `COC(=O)[C@@]1(Cc2ccccc2)[C@H]2c3cc(C(=O)N(C)C)n(CCF)c3C[C@H]2CN1C(=O)c1ccccc1`, the z-score in test [1] is -0.81 (inactive); in [3], 1.54 (inactive); in [4] it was 0.322 (inactive); in test [5], 0.484 (inactive); in [6], 0.544 (inactive); in test [7], -0.546. Besides, the z-score in [8] is 0.148 (inactive); in test [9] it was -1.73 (inactive); in test [10] it was -1.89. For the same compound, the composite z-score in [2] stood at 0.873.

Take `[N-]=[N+]=NCc1ccccc1[C@H]1OC(c2ccc(OCCCO)cc2)=N[C@@]1(CCS(=O)(=O)c1ccccc1)C(=O)NCCN1CCOCC1`: the z-score in [1] was -0.265 (inactive); in [3], 27.1 (active); in test [4], 13.2 (active); in [5], 1.38 (inactive); in [6] it was 1.99 (inactive); in test [7] it was -0.124. The z-score was 0.636 (inactive) in test [8], 1.33 (inactive) in test [9] and 1.65 in test [10]. In addition, the composite z-score in [2] came out at 0.877.

Consider `O=C1OCCC/C=C\[C@H]2OC34C=CCN(Cc5ccccc5)C(=O)[C@H]3N(CCO)C(=O)[C@@H]4C12` (stereo not given in full), for which the z-score was 2.28 (inactive) in [1]; 1.65 (inactive) in test [3]; 0.803 (inactive) in test [4]; 1.82 (inactive) in [5]; 0.671 (inactive) in test [6]; 0.0012 in test [7]. In addition, the z-score was 1.7 (inactive) in test [8], 0.571 (inactive) in test [9] and 1.68 in test [10]. The same compound registered a composite z-score in [2] of -0.0536.

For `COC(=O)C[C@H]1O[C@]2(C(=O)N(C)c3ccccc32)[C@@H](C)[C@@H]1[Si](C)(C)c1ccccc1`, the z-score in test [1] was -0.297 (inactive); in test [3], 1.48 (inactive); in test [4], 0.405 (inactive); in [5], 1.1 (inactive); in test [6], 0.0591 (inactive); in test [7], 0.252. Also, the z-score in test [8] was 0.767 (inactive); in test [9], 0.176 (inactive); in [10], -1.11. In [2], this compound came in with a composite z-score of 0.151.

For the compound `Cc1ccc(N2C(=O)c3ccccc3[C@@H](C(=O)NCCN3CCOCC3)[C@@H]2c2ccc(CO)cc2)nc1`, the z-score was 0.279 (inactive) in [1]; 0.443 (inactive) in test [3]; -0.229 (inactive) in test [4]; -0.319 (inactive) in test [5]; 0.155 (inactive) in test [6]; -0.334 in test [7]. In addition, the figures for the z-score in test [8], in test [9] and in test [10] were 0.335 (inactive), -0.36 (inactive) and -1.86, respectively. This compound also registered a composite z-score in test [2] of -0.303.

With `C=CCNC(=O)[C@H]1[C@@H]2C(=O)O[C@@H](c3ccccc3)[C@@H](c3ccccc3)N2[C@@H](c2ccc(OCCO)cc2)[C@]12C(=O)Nc1ccc(C#Cc3ccc(OC)cc3)cc12`, the z-score in [1] is -0.0405 (inactive); in test [3] it was 3.42 (inactive); in [4] it was 2.19 (inactive); in [5], 0.866 (inactive); in test [6], 1.4 (inactive); in test [7] it was -0.0157. Moreover, the results for the z-score in test [8], in [9] and in test [10] were 0.87 (inactive), 0.34 (inactive) and 1.43, respectively. The composite z-score in [2] is -0.248.
